# Test results: PubChem BioAssay (EPA / NIEHS)
# Records with an inconclusive call do not appear. Active and inactive are the calls of the source. The calls were made as follows, unless noted: active = hit-call score of the fitted dose curve at least 0.9, where 1 is the maximum; inactive = score below 0.9.
# Tests used:
# [1] = CCTE_Harrill_HTTr_Viability_MCF7: CCTE's 6-hour Cell Viability Assessment for the High-Throughput Transcriptomics (HTTr) Platform, in MCF-7 cells cultured in DMEM + 10% fetal bovine serum, Harrill Lab (AID 2284010)
# How it was run: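 MCF-7 cells in DMEM + 10% FBS, 384-well, exposed 6 h to an eight-point dilution series. Membrane integrity scored by high-content imaging of propidium iodide exclusion; bidirectional fit versus DMSO.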
# [2] = CCTE_Harrill_HTTr_Apoptosis_MCF7: CCTE's 6-hour Apoptosis Assessment for the High-Throughput Transcriptomics (HTTr) Platform, in MCF-7 cells cultured in DMEM + 10% fetal bovine serum, Harrill Lab (AID 2284011)
# How it was run: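 Apoptosis in MCF-7 cells grown in DMEM with 10% fetal bovine serum was scored after a six hour exposure by high content imaging of caspase-3/7 activation (CellEvent Caspase 3/7 Green), with DMSO serving as negative control and baseline.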
# [3] = CCTE_Harrill_HTTr_CellCount_MCF7: CCTE's Cell Proliferation Assessment for the High-Throughput Transcriptomics (HTTr) Platform, Harrill Lab (AID 2284012; active = hit-call score of the fitted dose curve at least 0.9, where 1 is the maximum;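 also: cells exposed to compound for six hours; intended direction is loss of nuclei count meaning fewer cells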)
# How it was run: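 MCF7 cells exposed 6 hours to an eight-point dilution series; Hoechst-stained nuclei counted by high-content imaging. Bidirectional curve fitting against DMSO baseline.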
Compound,outcome [1],outcome [2],outcome [3],AC50 [3]
COc1ccc(COC(C)=O)cc1,inactive,inactive,inactive,
Cc1[nH]c(=O)c(C#N)cc1-c1ccncc1,inactive,inactive,inactive,
O=[N+]([O-])c1cccc(Cl)c1,inactive,inactive,inactive,
Clc1ccc(C(c2ccccc2Cl)C(Cl)Cl)cc1 (centres undefined),inactive,inactive,inactive,
CC(C)C[C@H](NC(=O)OCC1c2ccccc2-c2ccccc21)C(=O)O,inactive,inactive,inactive,
CCCCCc1ccco1,inactive,inactive,inactive,
CC1(C)O[C@@H]2[C@@H](CO[C@@]3(COS(N)(=O)=O)OC(C)(C)O[C@@H]23)O1,inactive,inactive,inactive,
OCCc1ccccc1,inactive,inactive,inactive,
[O-]n1ccccc1=S.[O-]n1ccccc1=S.[Zn+2],inactive,inactive,,50 µM (active)
O=C(O)CCCCCCCCCCCC(=O)O,inactive,inactive,inactive,
CC(O)C1CCCCC1 (centres undefined),inactive,inactive,inactive,
COC(=O)Nc1ccc(Cl)c(Cl)c1,inactive,inactive,inactive,
Clc1cc(Cl)c(-c2c(Cl)c(Cl)cc(Cl)c2Cl)cc1Cl,inactive,inactive,inactive,
Cc1ccc(-c2ccccc2)cc1,inactive,inactive,inactive,
O=CCc1ccccc1,inactive,inactive,inactive,
O=C1c2ccccc2C(=O)c2c(O)ccc(O)c21,inactive,inactive,inactive,
O=C(c1ccccc1)C(O)c1ccccc1 (centres undefined),inactive,inactive,inactive,
C=C(C)[C@H]1CC=C(C)C(=O)C1,inactive,inactive,inactive,
